High-throughput results (PubChem)
LmPK inh: blocks Leishmania mexicana pyruvate kinase activity; Q27686; purified LmPK, Kinase-Glo ATP luminescence, 1 h; Potency, µM (titrated, usually from 57.5 µM), inactives show at the highest dose activity change, negative = inhibition, actives largely listed as inhibitors; actives 0.37% (n = 290,000); AID 1721; further: on the % scale 0 is the no-effect control and ±100 the full control effect
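Pyruvate kinase activity monitored as ATP production (luciferase luminescence). Conditions: 0.1 nM enzyme, 0.5 mM PEP, 0.1 mM ADP, 1 h, RT; normalized against uninhibited and no-enzyme wells.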
FBPA Giardia inh: Giardia lamblia aldolase inhibition | actives 0.71% (n = 290,000) | A8B2U2 | AID 2451 | Potency, µM (highest dose often 59.6 µM), for the others: top-dose activity, negative = inhibition, most hits filed as inhibitors | purified Giardia FBPA; further: on the % scale 0 is the no-effect control and ±100 the full control effect; nearly all actives have a fitted effect of over 55% in size
Target sequence (A8B2U2 whole entry, looked up): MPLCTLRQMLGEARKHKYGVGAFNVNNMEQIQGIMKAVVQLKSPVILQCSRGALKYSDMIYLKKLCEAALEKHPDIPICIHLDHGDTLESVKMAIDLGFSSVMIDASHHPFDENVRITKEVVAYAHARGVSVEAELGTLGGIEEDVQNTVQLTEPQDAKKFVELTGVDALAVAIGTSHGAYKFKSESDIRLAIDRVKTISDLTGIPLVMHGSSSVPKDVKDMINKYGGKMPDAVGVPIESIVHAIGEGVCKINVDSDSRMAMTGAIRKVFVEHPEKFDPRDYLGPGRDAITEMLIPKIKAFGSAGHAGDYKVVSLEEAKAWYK
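40 nM FBPA preincubated 10 min at RT with compound (up to 57.5 uM final), then substrate plus GAPDH/TPI/NAD/arsenate coupling and diaphorase/resazurin added. Fluorescence read after 20 min at RT, 525/598 nm.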
Sm TGR block: S. mansoni TGR enzyme inhibition; Q962Y6; purified TGR, DTNB reduction, TNB absorbance 405 nm; Potency, µM (highest dose often 114 µM), for the others: at the highest dose activity change, negative = inhibition, hits mostly inhibitors; actives 3% (n = 360,000); further: on the % scale 0 is the no-effect control and ±100 the full control effect; nearly all actives have a fitted effect of over 60% in size
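Kinetic colorimetric format: TGR-catalysed, NADPH-driven DTNB reduction monitored via TNB absorbance. Enzyme dispensed at 20 nM; compound exposure 15 min at room temperature before reaction start.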
RE007 growth inh: less growth of the S. pombe RE007 Vpr strain; S. pombe RE007 Vpr strain, BacTiter-Glo ATP luminescence, 24 h; Potency, µM (series often up to 92.2 µM), inactives show top-dose activity change, negative = less growth, actives largely listed as inhibitors; actives 0.21% (n = 360,000); AID 651644; active means well fitted falling curve with a large enough effect; inconclusive means small, poorly fitted or top-dose-only effect; inactive means no such curve, though single readings can be large or run the other way; further: on the % scale 0 is the no-effect control and ±100 the full control effect; nearly all actives have a fitted effect of over 50% in size
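Fission yeast strain RE007, carrying one chromosomally integrated HIV-1 vpr copy, was seeded at OD 0.01 in PMG+AL medium with 23 nL pinned compound. After 24 h at 30 °C and 99% humidity, viability was read by BacTiter-Glo luminescence.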
Tb PYK inh: inhibitors of Trypanosoma brucei pyruvate kinase. Potency, µM (series often up to 76.8 µM), inactives show at the highest dose activity, negative = inhibition, actives largely listed as inhibitors. Q57TT1. TbPYK enzyme, Kinase-Glo Plus ATP luminescence, 45 min. AID 624173. actives 0.12% (n = 410,000); further: on the % scale 0 is the no-effect control and ±100 the full control effect; nearly all actives have a fitted effect of over 50% in size
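Glycolytic pyruvate kinase of T. brucei was incubated with substrate, test compound and 130 uM ADP for 45 minutes at room temperature. Luminescent Kinase-Glo Plus signal was measured after 10 minutes.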
NS1 inh: inhibitors of influenza NS1 protein function | Potency, µM (doses to about 46.1 µM), for inactives: top-dose activity, positive = more growth | actives 0.4% (n = 270,000) | AID 2326; calls by dose curve; further: actives are rising curves; nearly all actives have a fitted effect of over 50% in size
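Recovery from NS1-induced slow growth read by OD600 in budding yeast switched to galactose assay medium (pH 6.0, -URA) at 1:100 dilution. Compound 23 nl per well; the matching strain lacking NS1 serves as control.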
* marks the source's active call; other numbers are inactive results; ? = inconclusive; · = no result shown; [ ] = dose if it differs, or a comment. Shown are actives, neighbours in structure and some others; about 3.5% of the full set was active somewhere. Unless noted, the call rests on the fitted dose curve; in most records, active means well fitted curve in the direction sought with a large enough effect; inconclusive means small, poorly fitted or top-dose-only effect, or another doubt; inactive means no such curve, though single readings can be large; an effect the other way counts as inactive or inconclusive. Potency means the concentration at half of the fitted maximal effect.

SMILES | LmPK inh | FBPA Giardia inh | Sm TGR block | RE007 growth inh | Tb PYK inh | NS1 inh
C[C@H](C(=O)c1ccccc1)C(c1ccccc1)N1CCOCC1 (stereo not given in full) | · | · | · | · | · | 0.0%
Fc1ccccc1NC(=S)Nc1cccnc1 | 2.3% | -11.3% | 15.8µM* | -5.3% | -0.1% | 3.3%
Cc1ccc(-c2nc(CS(=O)CC(=O)NCc3ccccc3)c(C)o2)cc1 (stereo not given) | 1.0% | 5.3% | 39.8µM* | -5.7% | -7.3% | 4.5%
O=C(O)c1ccccc1-c1ccccc1C(=O)NCc1ccco1 | 3.3% | 15.0% | 50.1µM* | -2.4% | -6.5% | -3.7%
O=C(NCc1ccccc1Cl)C(=O)NCC(c1ccco1)S(=O)(=O)c1cccs1 (stereo not given) | · | · | 31.6µM* | · | 1.3% | ·
Cc1nc(-c2ccccc2)sc1-c1ccc(SCC(=O)Nc2ccc(F)cc2F)nn1 | · | · | 1.4% | · | -4.9% | ·
COc1ccc2c(c1)n([O-])c1c([n+]2=O)CCC1 | 0.2% | -25.5% | 39.8µM* | 5.3% | 5.5% | 0.4%
CCCSc1ccc([C@@H]2[C@@H]3C(=O)N(C)C(=O)[C@@H]3[C@]3(C(=O)OC)CCCN23)cc1OC | · | · | 20µM* | 9.1% | -18.8% | ·
Oc1c(Cl)cc(CN2CCCCC2)c2cccnc12 | -1.7% | ? | 4.47µM* | · | · | -64.2%
CCOc1ccc(CNC(=O)Cn2ccc3cc(S(=O)(=O)N4CCCCC4)ccc32)cc1 | · | · | 0.9% | · | 2.0% | ·
CCOc1ccccc1-n1c(CN2CCN(C(=O)c3ccco3)CC2)nc2ccccc2c1=O | -2.9% | -13.1% | 25.1µM* | 4.4% | 0.0% | -16.5%[9.22 µM]
Cc1ccc(C)n1-c1ccc(N2CCOCC2)cc1 | 5.0% | ? | 24.2% | -11.8% | -6.6% | ?
COc1cccc(NC(=O)CSc2nnc3[nH]c(=O)cc(-c4ccccc4)n23)c1 | · | · | -0.7% | · | -3.9% | ·
COc1cc2c(N3CCN(C(=O)Nc4ccc(OC(C)C)cc4)CC3)ncnc2cc1OCCCN1CCCCC1 | · | · | · | · | -0.5% | ·
NC(=S)N/N=C/c1ccc(-c2cc(Cl)cc(Cl)c2)o1 | 3.2% | -24.8% | ? | -5.7% | -19.9% | -10.7%
Cc1nn(C(C)C(=O)N2CCN(c3ccc(F)cc3)CC2)c(=O)c2c1sc1ccccc12 (stereo not given) | · | · | 0.2% | · | -4.3% | ·
COC(=O)c1c(C)sc(-c2c(-c3ccc4c(c3)OCCO4)[nH]c3c2c(=O)[nH]c(=O)n3C)c1O | · | · | -8.1% | · | -4.9% | ·
CC[N+](C)(CC)CCC(c1ccccc1)C1CCCCC1 (stereo not given) | 1.1% | -8.0% | 17.8µM* | -21.4% | -1.4% | 2.6%
CCOC(=O)c1c(/C=N/Nc2ccccc2)c2sc(C)cc2n1C | · | · | 22.4µM* | · | · | ·
CCN1CCC(N(Cc2cccc(OC)c2)C(=O)Nc2ccc(C)cc2Cl)CC1 | · | · | -0.2% | · | 2.0% | ·
CC(=O)C(=Cc1ccc(C(=O)O)cc1)C(C)=O | -3.9% | 1.8% | -4.9% | 1.1% | -1.1% | ·
COc1ccc(-c2nc3n(n2)C(=O)CC(c2ccco2)S3)cc1 (stereo not given) | 3.7% | -6.7% | 17.8µM* | 5.4% | -20.3% | -3.5%
COC(=O)/C=C/C(=O)Nc1ccc(O)c(Cl)c1 | -1.1% | -8.1% | 44.7µM* | -7.6% | ? | 4.9%
Cc1ccc(Nc2cc(C(=O)NCCc3ccccc3)c3ccccc3n2)c(C)c1 | · | · | 0.2% | · | 4.0% | ·
CCCOC(=O)c1c(-c2ccccc2)c(-c2ccccc2)nn(C)c1=O | · | · | 6.1% | · | -2.0% | ·
SMILES | LmPK inh | FBPA Giardia inh | Sm TGR block | RE007 growth inh | Tb PYK inh | NS1 inh
Cc1c(NC(=O)CN2C(=O)NC(CCc3ccccc3)C2=O)c(=O)n(-c2ccccc2)n1C (stereo not given) | -0.8% | 5.4% | 22.4µM* | 1.6% | -4.5% | ·
O=C(O)c1ccc(-n2ncc3c2/C(=C/c2cccc([N+](=O)[O-])c2)CC3)cc1 | 4.0% | 3.0% | -23.3% | 1.1% | 10.4% | -33.8%
CCc1c(C(C)S(=O)(=O)c2ccc(C)cc2)[nH]c(=O)n1-c1ccc(C)cc1 (stereo not given) | 4.1% | -0.6% | 2.82µM* | -2.3% | -8.0% | 1.9%
COc1ccc(C)cc1S(=O)(=O)N(C)CC(=O)NCc1ccco1 | 8.9% | -1.7% | 31.6µM* | 16.8% | -17.2% | ?
C/C(=N/NC(=O)c1cccs1)c1c(C)[nH]n(-c2nc3ccccc3s2)c1=O | 20µM* | -23.3% | -5.8% | ? | ? | 29.5%
Cc1ccc(-n2c(Cn3nc(C(F)(F)F)cc3C)n[nH]c2=S)cc1 | -20.7% | -1.4% | 9.1% | 4.9% | 10µM* | 2.1%
O=C(Cc1ccc(F)cc1)OCC(=O)c1cc2ccccc2o1 | 0.5% | -9.0% | 0.0% | 18.9% | -2.6% | -18.7%
COc1ccc(N2C(=O)CC(c3ccccc3)CC2=O)cc1 | · | · | 4.8% | -8.3% | 2.8% | ·
O=C(NCc1ccccc1Cl)C1CCN(S(=O)(=O)c2ccc3c(c2)CCCN3C(=O)C2CCC2)CC1 | · | · | 9.5% | · | 0.5% | ·
COc1ccc(C(=O)NC(=S)Nc2ccc(S(=O)(=O)Nc3cc(OC)nc(OC)n3)cc2)cc1 | 3.2% | ? | 14.1µM* | 2.3% | -7.8% | 21.0%
CC(C)CN(CC(C)C)C1=N/C(=C\c2ccco2)C(=O)N1c1ccccc1 | 4.7% | -3.3% | 6.31µM* | -4.8% | 1.5% | 16.7%
c1ccc(-n2ncc3c(NCCN4CCCCC4)ncnc32)cc1 | -1.8% | -2.7% | 50.1µM* | -7.8% | 2.1% | -7.5%
COc1ccccc1NC(=O)c1cc2c([nH]c1=O)CC(C)(C)CC2=O | · | · | 0.1% | · | -3.7% | ·
C[C@@H]1Cc2c(O)c(O)cc(O)c2C(=O)O1 | 3.4% | 2.8% | ? | 14.0% | 0.4% | -0.7%
COc1cccc(NC(=O)CSc2nc3ccc(NC(=O)c4cccs4)cc3s2)c1 | · | · | -0.4% | · | 3.1% | ·
